About 5,300 (4.4%) of roughly 120,000 compounds were called active. Another 22% or so got no clear call; they are omitted. The call rests on the fitted dose curve; in most records, active means well fitted inhibition curve with a large enough effect; inconclusive means small, poorly fitted or top-dose-only effect; inactive means no such curve, though single readings can be large or run the other way. What follows is part of a selection rich in actives, with near analogues and random picks from the rest.
Assay: qHTS Primary assay for Inhibitors of Plasmodium falciparum Dd2 growth in vitro; further: nearly all actives have a fitted effect of over 65% in size;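 on activity, negative = inhibition: plate controls were DMSO vehicle for no effect and reference drug for full effect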
Conditions: P. falciparum Dd2 growth, SYBR Green, 72 h; series mostly up to 28.9 µM; activity, negative = inhibition: at the top concentration
Summary of the method: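 Infected erythrocytes (Dd2, 0.3% parasitemia, 2.5% hematocrit final) are added to compound in RPMI-1640/Albumax II medium, grown 72 h at 37C in low oxygen, then lysed with saponin/Triton-X containing SYBR Green and read by fluorescence.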
In the case of `CN(C)c1ccc(C(=O)N[C@H]2C[C@H]3C(=O)NC[C@@H](CCC(=O)N4CCCCC4)N3C2)cc1`, the “outcome” value was “inactive”.
In the case of `COCc1nnc(NC(=O)C2c3ccccc3C(=O)N(C3CCCC3)C23CCCC3)s1` (configuration not stated), the Potency was 7.94 µM (active).
With `COC(=O)c1scc(-c2ccc(C)cc2)c1S(=O)(=O)Nc1cc(Cl)c(OC)cc1OC` the Potency was 8.91 µM (active).
For `O=C(NC1CC(=O)N(CCc2cccc(Cl)c2)C1)c1ccsc1` (configuration not stated), the “activity, negative = inhibition” value was -3.9% (inactive).
For `COc1cc(NC(=O)c2nc3ccccc3nc2C)cc(OC)c1OC`, the “outcome” value was “inactive”.
For `COc1cccc(-c2cc(C(=O)N3CCC(c4nn(C)c(=O)n4C(C)C)CC3)[nH]n2)c1`, the “outcome” value was “inactive”.
In the case of `Cc1cnc(CCNC(=O)Nc2ccccc2F)n1C1CCC1`, the Potency was 4.47 µM (active).
For `O=c1c2cccnc2n(Cc2cccc(F)c2)c(=O)n1Cc1ccccc1Cl`, the Potency was 12.6 µM (active).
In the case of `COc1ccc(CN2CCC3(Cc4ccccc4CNC3=O)C2)cc1OC` (configuration not stated), the “activity, negative = inhibition” value was -18.3% (inactive).
For `COc1cc(=O)n2c(c1C(=O)Nc1cccc(Br)c1)CCCC2`, the “activity, negative = inhibition” value was 27.2% (inactive).
In the case of `CC(C)CN1C(=O)c2ccccc2C(C(=O)NCc2ccccn2)C12CCCC2` (configuration not stated), the “activity, negative = inhibition” value was -1.43% (inactive).
For `c1ccc(-c2nnc(CN3CCN(c4cnccn4)CC3)o2)cc1`, the “outcome” value was “inactive”.
For `O=C(N[C@@H]1CCC[C@@H]1C(=O)N1CCN(c2ccccc2F)CC1)c1ccncc1`, the “activity, negative = inhibition” value was -23.6% (inactive).
In the case of `Cc1ccc2c(c1)N1C(=O)OC[C@@H]1CCN(C(=O)c1ccno1)C2`, the “activity, negative = inhibition” value was 20.7% [at 44.1 µM] (inactive).
For `CN1CC2(CCN(Cc3cn[nH]c3-c3ccccc3)CC2)CC1C(=O)N1CCOCC1` (configuration not stated), the “activity, negative = inhibition” value was -19.7% (inactive).
With `CCCN1CCN(C(=O)CC2CCCN(c3cnn(CCOC)c(=O)c3)C2)CC1` (configuration not stated) the “activity, negative = inhibition” value was 53.5% (inactive).
For `COc1ccc(OC)c(S(=O)(=O)N2CCCCCCNC(=O)CC2c2ccccc2)c1` (configuration not stated), the “outcome” value was “inactive”.
For `O=C1NC(=NC2CCCC2)C2(CCCN(Cc3ccsc3)C2)N1c1cc(F)cc(F)c1` (configuration not stated), the Potency was 5.01 µM (active).
With `CCC1Oc2ccc(NC(=O)c3cccs3)cc2CN(Cc2ccc(F)cc2)C1=O` (configuration not stated) the “activity, negative = inhibition” value was -11.1% (inactive).
In the case of `Cc1ccccc1CNC(=O)C1CCCN(C(=O)c2ccccc2)CCC(=O)NCC1` (configuration not stated), the “activity, negative = inhibition” value was 0.165% (inactive).
In the case of `COc1ccccc1OCCNC(=O)c1cn2ccnc(-c3ccc(C)cc3)c2n1`, the “activity, negative = inhibition” value was 1.02% (inactive).
In the case of `c1cc(CN2CCOC[C@H]2c2ncc(-c3ccncc3)[nH]2)ccn1`, the “activity, negative = inhibition” value was 21.5% [at 44.1 µM] (inactive).
With `COc1ccc(Nc2nc(-c3cccc(OC)c3OC)no2)cc1` the “activity, negative = inhibition” value was -26.2% (inactive).
For `O=C(NCc1cnn(Cc2ccccc2)c1)c1ccc2oc(-c3cccc(F)c3)nc2c1`, the “activity, negative = inhibition” value was -17.9% (inactive).
For `COc1cccc(-c2n[nH]c3c2C(c2cccc(O)c2)N(C)C3=O)c1` (configuration not stated), the “activity, negative = inhibition” value was -21.5% (inactive).
With `Cc1cc(C)cc(NC(c2nnc(-c3cccc(F)c3)o2)c2ccc(F)cc2Cl)c1` (configuration not stated) the Potency was 3.55 µM (active).
For `COC1CCN(C(=O)c2c(-c3cnn(C)c3NCc3cccnc3)noc2C)CC1`, the “activity, negative = inhibition” value was -23.5% [at 44.1 µM] (inactive).

From PubChem BioAssay AID1347417 (National Center for Advancing Translational Sciences (NCATS), 2020)
Potency means the concentration at half of the fitted maximal effect.
